# Experimental data from the supplement of paper PMC10105736.
# A number with no mark means an inactive call.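 Rule for the calls: active = MAPPIT score above the 99th percentile of random reference set scores in the same batch; inactive = at or below it.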
# How the values were obtained:
# Test in all cases: MAPPIT interaction score (arbitrary units); higher = stronger binary interaction signal, active = hit call of the paper
# 128up = conditions: MAPPIT configuration: N-N; pair source set: DPIM
# Procedure: (§1)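 MAPPIT in HEK293T cells: Drosophila bait and prey ORFs (from the FlyBi ORF collection) were co-transfected in quadruplicate, with two wells stimulated by erythropoietin. Interaction-dependent JAK-STAT activation was read out with a STAT-responsive firefly luciferase reporter. Positive calls use the 99th percentile of random reference set (RRS) scores within each batch […]. Batches Dvs01 and Dvs02 used the N-N configuration and Dvs04 the N-C configuration. Pairs come from FlyBi screens, CuraGen, DPiM, Finley Y2H, Lit-BM-16, Lit-BS-16 and RRS.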
# 14-3-3epsilon = conditions: pair source set: Lit-BM-16
# Procedure: as §1
# hpo = conditions: MAPPIT configuration: N-N; pair source set: Lit-BM-16
# Procedure: as §1
# sd = conditions: MAPPIT configuration: N-C; pair source set: Lit-BM-16
# Procedure: as §1
# CG5174 = conditions: MAPPIT configuration: N-N; pair source set: Curagen_low_conf
# Procedure: as §1
# LamC = conditions: MAPPIT configuration: N-N; pair source set: DPIM
# Procedure: as §1
# mon2 = conditions: MAPPIT configuration: N-N; pair source set: Curagen_low_conf
# Procedure: as §1
# par-1 = conditions: pair source set: Lit-BM-16
# Procedure: as §1
# sol = conditions: MAPPIT configuration: N-N; pair source set: Curagen_low_conf
# Procedure: as §1
# tral = conditions: MAPPIT configuration: N-N; pair source set: Lit-BS-16
# Procedure: as §1
# 14-3-3zeta = conditions: pair source set: Lit-BM-16
# Procedure: as §1
# yki = conditions: MAPPIT configuration: N-N; pair source set: Lit-BM-16
# Procedure: as §1
# 7B2 = conditions: MAPPIT configuration: N-N; pair source set: Finley_Y2H
# Procedure: as §1
# CG10591 = conditions: MAPPIT configuration: N-N; pair source set: Curagen_low_conf
# Procedure: as §1
# CSN7 = conditions: MAPPIT configuration: N-N; pair source set: Lit-BM-16
# Procedure: as §1
# PICK1 = conditions: MAPPIT configuration: N-N; pair source set: screen_1
# Procedure: as §1
# 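Note: HEK293T cells with Epo stimulation, STAT-responsive firefly luciferase reporter, fold induction versus unstimulated cells divided by the larger fold induction of two negative controls lacking either bait or prey.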
binder,measurement,setting,value
mod (protein) MAQKKAVTVKGKKATNGEEKPLAKRVTKSTKVQEEETVVPQSPSKKSRKQPVKEVPQFSEEDESDVEEQNDEQPGDDSDFETEEAAGLIDDEAEEDEEYNSDDEEDDDDDELEPGEVSKSEGADEVDESDDDEEAPVEKPVSKKSEKANSEKSEENRGIPKVKVGKIPLGTPKNQIVFVTNLPNEYLHKDLVALFAKFGRLSALQRFTNLNGNKSVLIAFDTSTGAEAVLQAKPKALTLGDNVLSVSQPRNKEENNERTVVVGLIGPNITKDDLKTFFEKVAPVEAVTISSNRLMPRAFVRLASVDDIPKALKLHSTELFSRFITVRRISQESISRTSELTLVVENVGKHESYSSDALEKIFKKFGDVEEIDVVCSKAVLAFVTFKQSDAATKALAQLDGKTVNKFEWKLHRFERSTSGRAILVTNLTSDATEADLRKVFNDSGEIESIIMLGQKAVVKFKDDEGFCKSFLANESIVNNAPIFIEPNSLLKHRLLKKRLAIGQTRAPRKFQKDTKPNFGKKPFNKRPAQENGGKSFVKRARF,MAPPIT interaction score,128up,-0.0936
yki (protein) MLTTMSASSNTNSLIEKEIDDEDMLSPIKSNNLVVRVNQDTDDNLQALFDSVLNPGDAKRPLQLPLRMRKLPNSFFTPPAPSHSRANSADSTYDAGSQSSINIGNKASIVQQPDGQSPIAAIPQLQIQPSPQHSRLAIHHSRARSSPASLQQNYNVRARSDAAAANNPNANPSSQQQPAGPTFPENSAQEFPSGAPASSAIDLDAMNTCMSQDIPMSMQTVHKKQRSYDVISPIQLNRQLGALPPGWEQAKTNDGQIYYLNHTTKSTQWEDPRIQYRQQQQILMAERIKQNDVLQTTKQTTTSTIANNLGPLPDGWEQAVTESGDLYFINHIDRTTSWNDPRMQSGLSVLDCPDNLVSSLQIEDNLCSNLFNDAQAIVNPPSSHKPDDLEWYKIN,MAPPIT interaction score,14-3-3epsilon; MAPPIT configuration: N-C,2.04
same,MAPPIT interaction score,14-3-3epsilon; MAPPIT configuration: N-N,2.25
same,MAPPIT interaction score,hpo,0.208
same,MAPPIT interaction score,sd,0.32
14-3-3zeta (protein) MSTVDKEELVQKAKLAEQSERYDDMAQAMKSVTETGVELSNEERNLLSVAYKNVVGARRSSWRVISSIEQKTEASARKQQLAREYRERVEKELREICYEVLGLLDKYLIPKASNPESKVFYLKMKGDYYRYLAEVATGDARNTVVDDSQTAYQDAFDISKGKMQPTHPIRLGLALNFSVFYYEILNSPDKACQLAKQAFDDAIAELDTLNEDSYKDSTLIMQLLRDNLTLWTSDTQGDEAEPQEGGDN,MAPPIT interaction score,14-3-3epsilon; MAPPIT configuration: N-N,3.94 (active)
same,MAPPIT interaction score,CG5174,0.738
same,MAPPIT interaction score,LamC,0.222
same,MAPPIT interaction score,mon2,0.305
same,MAPPIT interaction score,par-1; MAPPIT configuration: N-C,-0.258
same,MAPPIT interaction score,par-1; MAPPIT configuration: N-N,-0.148
same,MAPPIT interaction score,sol,1.59
same,MAPPIT interaction score,tral,0.0264
14-3-3epsilon (protein) MTERENNVYKAKLAEQAERYDEMVEAMKKVASMDVELTVEERNLLSVAYKNVIGARRASWRIITSIEQKEENKGAEEKLEMIKTYRGQVEKELRDICSDILNVLEKHLIPCATSGESKVFYYKMKGDYHRYLAEFATGSDRKDAAENSLIAYKAASDIAMNDLPPTHPIRLGLALNFSVFYYEILNSPDRACRLAKAAFDDAIAELDTLSEESYKDSTLIMQLLRDNLTLWTSDMQAEEVDPNAGDGEPKEQIQDVEDQDVS,MAPPIT interaction score,14-3-3zeta; MAPPIT configuration: N-C,1.51
same,MAPPIT interaction score,14-3-3zeta; MAPPIT configuration: N-N,4.99 (active)
same,MAPPIT interaction score,par-1; MAPPIT configuration: N-C,-0.702
same,MAPPIT interaction score,par-1; MAPPIT configuration: N-N,-0.144
same,MAPPIT interaction score,yki,0.198
CSN4 (protein) MAANYGISTAALRSQLMGLINFTGTHKDQADKYRQLLKTVLTNTGQELIDGLRLFVEAIVNEHVSLVISRQILNDVGSELSKLPDDLSKMLSHFTLEKVNPRVISFEEQVAGIRFHLANIYERNQQWRDAATVLVGIPLETGQKQYSVECKLGTYLKIARLYLEDNDSVQAELFINRASLLQAETNSEELQVLYKVCYARVLDYRRKFIEAAQRYNELSYRKIVDQGERMTALKKALICTVLASAGQQRSRMLATLFKDERCQHLPAYGILEKMYLERIIRRSELQEFEALLQDHQKAATSDGSSILDRAVFEHNLLSASKLYNNITFEELGALLDIPAVKAEKIASQMITEGRMNGHIDQISAIVHFENRELLPQWDRQIQSLCYQVNSIIEKISVAEPDWMDNLN,MAPPIT interaction score,7B2,-0.195
same,MAPPIT interaction score,CG10591,0.0604
same,MAPPIT interaction score,CSN7,4.26 (active)
same,MAPPIT interaction score,PICK1,2.03
